ssDAF-12 act – activators of S. stercoralis DAF-12 nuclear receptor | 1% of 370,000 active | activation, % at 6.8 µM | HEK293 ssDAF-12/GRIP1 lit1-tk-luc reporter, luminescence; % of 3 µM dafachronic acid response;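 active = activation above the mean over all tested compounds plus 3 SD, cut at about 0.9% in these data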;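 also: 0% = DMSO-only wells and 100% = 3 µM delta7-dafachronic acid wells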
DAX1 inh-1 – inhibitors of DAX1 repression of SF-1 activated StAR promoter | HEK293T StAR-luciferase reporter, SF-1/DAX-1 repression relief | inhibition, % at 6.8 µM | 1.1% of 370,000 active;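 active = inhibition above the mean over all tested compounds plus 3 SD, cut at about 3.6% in these data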;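 also: 0% = DAX-1 cells with DMSO and 100% = cells lacking DAX-1 with DMSO; higher inhibition means more luminescence from relief of DAX-1 repression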
hcDAF-12 act – H. contortus DAF-12 activation, primary screen | HEK293 hcDAF-12 lit1-tk-luc reporter, luminescence; 0% DMSO, 100% Δ7-dafachronic acid | activation, % at 6.8 µM | 1.4% of 370,000 active | AID 652067;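 active = activation above the mean of all tested compounds plus 3 SD, cut at about 5.5% in these data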;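 also: 100% = response to 3 µM Δ7-dafachronic acid high control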
DAX1 inh-2 – NR0B1 (DAX1) inhibition | inhibition, % at 6.75 µM | P51843 | HEK293 Gal4-DAX1 luciferase reporter, luminescence | 0.99% of 340,000 active;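 active = inhibition above the mean over all tested compounds plus 3 SD, cut at about 4.2% in these data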;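 also: 0% = DAX1-transfected cells with DMSO and 100% = empty-vector control cells with DMSO; inhibition shows as a rise in luminescence from relieved DAX1 repression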
Target sequence (P51843 207-470 limits assumed): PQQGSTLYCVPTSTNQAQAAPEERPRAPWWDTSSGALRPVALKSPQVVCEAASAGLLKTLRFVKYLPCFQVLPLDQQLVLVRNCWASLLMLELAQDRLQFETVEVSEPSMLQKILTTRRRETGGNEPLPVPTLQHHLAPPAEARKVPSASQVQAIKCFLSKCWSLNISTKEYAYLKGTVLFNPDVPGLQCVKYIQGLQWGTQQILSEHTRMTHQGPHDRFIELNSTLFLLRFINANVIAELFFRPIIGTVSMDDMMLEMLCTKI
hgDAF-12 ag – hgDAF-12 agonism, primary luciferase screen | activation, % at 6.8 µM | HEK293 GAL4-hgDAF12 UAS-luciferase reporter, agonist luminescence; normalized to butyrate control | 1.8% of 370,000 active | AID 687014;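 active = activation above a cutoff set at the mean of all screened compounds plus 3 SD, cut at about 10% in these data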;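 also: 0% = DMSO wells and 100% = sodium butyrate wells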
DAX1 inh confirm – NR0B1 (human) inhibition, confirmation | shares compounds with DAX1 inh-1 | 87% of 2,400 active | inhibition, % at 6.8 µM | HEK293T StAR-promoter luciferase reporter, SF-1/DAX-1 repression;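 active = inhibition above the average of every tested compound plus 3 SD, cut at about 3.8% in these data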;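 also: 0% = DAX-1 cells with DMSO and 100% = no DAX-1 control cells with DMSO; active compounds raise luminescence by relieving repression of the StAR reporter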
SF1 AF2mut Luc – nonselective inhibitor or artifact in SF-1 mutant DAX1 counter-screen | shares compounds with DAX1 inh-1 | HEK293 StAR-luciferase, SF-1 AF2 mutant, luminescence | inhibition, % at 6.8 µM | 78% of 2,400 active | AID 652136;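 active = inhibition above the mean of all tested compounds plus 3 SD, cut at about 3% in these data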;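 also: 0% = DAX-1 transfected cells with DMSO and 100% = cells without DAX-1 with DMSO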
LXRb hcDAF ctr – activates human LXR-beta, counter-screen for hcDAF-12 agonists | HEK293 Gal4-LXR tk-luc reporter, luminescence, 24 h; normalized: DMSO 0%, positive control 100% | activation, % at 6.8 µM | 3,400 tested, under 10 active | AID 743027 | shares compounds with hcDAF-12 act;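 active = mean percent activation of the reporter above a cutoff set as the average over tested compounds plus their standard deviation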
Target sequence (P55055 whole entry, looked up, the tested form may be a part): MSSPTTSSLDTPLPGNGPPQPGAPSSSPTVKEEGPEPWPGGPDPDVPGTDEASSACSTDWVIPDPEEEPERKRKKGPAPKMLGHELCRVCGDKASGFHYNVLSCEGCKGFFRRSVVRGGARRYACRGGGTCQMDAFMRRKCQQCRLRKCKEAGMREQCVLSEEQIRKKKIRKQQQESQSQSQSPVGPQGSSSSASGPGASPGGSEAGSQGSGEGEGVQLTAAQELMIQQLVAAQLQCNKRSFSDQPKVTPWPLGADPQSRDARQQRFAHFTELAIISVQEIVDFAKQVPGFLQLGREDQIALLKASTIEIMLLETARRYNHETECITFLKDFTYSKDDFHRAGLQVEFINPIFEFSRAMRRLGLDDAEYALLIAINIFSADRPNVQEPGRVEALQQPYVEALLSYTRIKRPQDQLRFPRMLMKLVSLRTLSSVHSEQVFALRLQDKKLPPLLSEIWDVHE
hcDAF12 ag – confirmation of H. contortus DAF-12 agonists. HEK293 hcDAF-12 lit1-tk-luc reporter, luminescence; % of Δ7-dafachronic acid response. AID 743032. 61% of 3,400 active. shares compounds with hcDAF-12 act. activation, % at 6.8 µM;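 active = mean activation across triplicate tests above the threshold derived from the earlier primary screen, cut at about 5.5% in these data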;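 also: 0% = DMSO only wells and 100% = 3 µM Δ7-dafachronic acid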
hgDAF12 conf – confirmation of H. glycines DAF-12 agonists; shares compounds with hgDAF-12 ag; activation, % at 6.8 µM; AID 743050; 80% of 3,300 active; HEK293 GAL4-hgDAF12 luciferase reporter, agonist mode; percent of butyrate response;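 active = mean activation over triplicate wells above the hit cutoff derived from the earlier primary screen, cut at about 11% in these data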;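 also: 0% = DMSO low control and 100% = 2 mM sodium butyrate high control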
LXR ag 2 – counter-screen for DAF-12 agonists: agonists of human LXR-beta; HEK293 Gal4-LXR luciferase reporter, 24 h; activation, % at 6.8 µM; 3,300 tested, under 10 active; shares compounds with hgDAF-12 ag;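 active = mean activation of the triplicate above a set limit carried over from the primary screen, none filed active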
* marks the source's active call; other numbers are inactive results; . = not tested or not shown; ! = a repeat was not active. An excerpt weighted towards active compounds, which were near 4.1% of everything screened.

SMILES | ssDAF-12 act | DAX1 inh-1 | hcDAF-12 act | DAX1 inh-2 | hgDAF-12 ag | DAX1 inh confirm | SF1 AF2mut Luc | LXRb hcDAF ctr | hcDAF12 ag | hgDAF12 conf | LXR ag 2
CC(C)(C)c1ccc(C(=O)CC(=O)c2cc(Cl)ccc2O)cc1 | -0.7 | -0.2 | 1.3 | 0.5 | 5.9 | . | . | . | . | . | .
C/C(=N\NC(=O)c1nn(C)c(C)c1Br)c1cccc(NC(=O)c2ccoc2C)c1 | 0.2 | 5.0* | 5.9* | 2.5 | 16.5* | 0.6 | 0.6 | . | . | 4.7 | 0.3
Cc1cccc(NC(=O)c2ccc(OC3CSC3)cc2)c1 | -0.3 | 4.8* | 2.9 | 0.7 | 16.1* | 7.8* | 4.0* | . | . | 16.0* | 0.7
O=C(CSc1nnc(-c2ccccc2)n1-c1ccc(Cl)cc1)Nc1ccc2cn[nH]c2c1 | -1.6 | -1.2 | -2.4 | . | -1.4 | . | . | . | . | . | .
COc1ccc2c(c1)CCc1c(C(=O)NCc3cccnc3)noc1-2 | -0.9 | -0.2 | -0.1 | 2.4 | 0.1 | . | . | . | . | . | .
N/C(=N\C(=O)OCc1ccccc1)N(CC#CC1=CCCCC1)CC1CC1 | -1.5 | -0.3 | 0.9 | . | 4.4 | . | . | . | . | . | .
Cc1ccc(-n2c(SC/C=C/c3ccccc3)nnc2-c2cccs2)cc1 | -1.6 | -1.6 | -1.8 | . | 0.4 | . | . | . | . | . | .
COc1ccc(-n2nc3cc(C)c(NC(C)=O)cc3n2)cc1 | 0.9* | 4.5* | 4.7 | 0.8 | 17.7* | 8.4* | 1.3 | . | . | 9.1 | 0.9
O=C(Nc1nc2ccccc2[nH]1)c1cccs1 | 0.3 | 6.6* | 3.8 | 0.7 | 14.5* | 4.6* | 4.6* | . | . | 12.9* | 0.7
Cc1cc(-c2nc3cc(F)ccc3s2)ccc1N | 3.7* | 7.0* | 18.1* | -3.0 | 19.9* | 8.4* | 4.5* | 2.0 | 16.9* | 23.6* | 1.1
COC(=O)C1(F)C(=O)NC(=O)NC1OC (centres undefined) | -1.1 | -0.9 | -0.5 | . | 6.1 | . | . | . | . | . | .
Cc1ccc(C(=O)NC2CCCCN(C(C)C)C2=O)cc1 (centres undefined) | -0.6 | -0.7 | 3.2 | . | -2.1 | . | . | . | . | . | .
N#Cc1ccc(/C=C2\CCCCn3c2nc2cc(C(=O)O)ccc2c3=O)cc1 | -1.1 | 0.7 | -0.5 | 2.3 | 1.1 | . | . | . | . | . | .
O=C(/C=C/c1cccs1)N1CCc2ccccc21 | 3.6* | 7.3* | 19.5* | 0.8 | 28.0* | 18.9* | 8.4* | 2.0 | 21.0* | . | .
CCOC(=O)[C@]12CCCC=C1N(Cc1ccc(OC)cc1)C(=O)[C@@H]2CC(=O)N1CCC(c2ccccc2)CC1 | -1.6 | -2.2 | -3.8 | . | 2.8 | . | . | . | . | . | .
O=C(O)c1[nH]c2ccccc2c1NS(=O)(=O)c1ccc(F)cc1 | 0.7 | 0.3 | 4.8 | 1.2 | 5.1 | . | . | . | . | . | .
O=C(c1ccccc1)c1ccc(N2CCOCC2)cc1 | -0.2 | 6.6* | 4.0 | 1.4 | 15.1* | 7.1* | 4.6* | . | . | 15.9* | 0.8
COc1ccccc1CC(=O)NNS(=O)(=O)c1cccc([N+](=O)[O-])c1 | -1.2 | 0.3 | -1.3 | -0.4 | -2.6 | . | . | . | . | . | .
C#CCN1CC(N(C)CCOC(=O)CSc2ccccc2)CS1(=O)=O (centres undefined) | -0.9 | -1.1 | -0.5 | . | 4.7 | . | . | . | . | . | .
COC(=O)[C@]12C[C@H](CC(=O)N3CCCCC3)C(=O)N(CCc3ccc(OC)c(OC)c3)C1=C[C@H](C(C)C)O[C@@H]2C1CC1 | -0.6 | -0.3 | -0.7 | . | 3.7 | . | . | . | . | . | .
Cn1ccc(C(=O)Nc2ccc(Br)cc2Br)n1 | 0.7 | 4.9* | 7.7* | 3.4 | 19.6* | 11.3* | 6.6* | 1.0 | 2.9 | 13.0* | 0.9
COc1ccc(CN=C2Nc3ccccc3CS2)cc1 | 1.2* | 4.7* | 4.9 | -0.1 | 14.2* | 10.8* | 7.2* | . | . | 17.2* | 0.9
COc1ccc(Cl)c(-c2cc(C(=O)Nc3ccccc3)[nH]n2)c1 | -0.1 | 7.0* | 6.5* | . | 17.9* | 6.7* | 5.2* | . | . | 18.6* | 0.8
CC(=O)N(c1ccccc1)c1nnc(-c2cnc(C)cn2)s1 | -0.4 | 8.4* | 5.5 | 2.5 | 14.1* | 9.5* | 9.2* | . | . | 10.8* | 0.5
COc1ccc([N+](=O)[O-])cc1NC(=O)CSCc1ccccc1C | -1.4 | -0.5 | -0.9 | -0.9 | 1.6 | . | . | . | . | . | .
SMILES | ssDAF-12 act | DAX1 inh-1 | hcDAF-12 act | DAX1 inh-2 | hgDAF-12 ag | DAX1 inh confirm | SF1 AF2mut Luc | LXRb hcDAF ctr | hcDAF12 ag | hgDAF12 conf | LXR ag 2
Cc1ccc(NC(=O)c2ccn(C)n2)c(Br)c1 | 0.5 | 5.9* | 3.1 | -0.1 | 14.8* | 13.1* | 8.8* | . | . | 16.5* | 0.9
Nc1nn(-c2cccc(F)n2)cc1-c1ccccc1 | 1.1* | 4.6* | 10.6* | 1.6 | 17.3* | 12.1* | 3.7* | 1.9 | 9.3* | 18.7* | 0.9
COc1ccc(C(=O)N/N=C/c2ccccn2)cc1 | -0.5 | 4.5* | 1.4 | 0.2 | 13.5* | 6.6* | 4.1* | . | . | 12.9* | 0.5
Cc1ccc(NC(=O)Nc2ccc3c(c2)nc(C)n3C)cc1 | 0.6 | 6.4* | 8.7* | -0.6 | 17.4* | 16.0* | 7.2* | 1.2 | 4.9 | 17.2* | 0.8
Cc1ccc2c(CN(C)Cc3ccccc3)cc(=O)oc2c1 | 0.5 | 6.8* | 2.1 | . | 13.5* | 6.0* | 2.7 | . | . | 10.7* | 0.6
COC(=O)[C@]12C[C@H](CC(=O)N3CCCC3)C(=O)N(Cc3ccccc3)C1=C[C@H](COCc1ccccc1)O[C@@H]2C | -0.9 | -0.7 | -2.4 | . | -1.8 | . | . | . | . | . | .
CO[C@@H]1[C@H](O)CC[C@]2(O)CN(c3ccc(F)cc3)[C@](C)([C@H](O)CC=C(C)C)[C@@H]12 | -0.8 | -0.1 | 1.2 | . | 1.0 | . | . | . | . | . | .
CC1(C(=O)N2CCC(Oc3cccnc3)CC2)CC1 | -1.0 | -0.2 | 0.1 | . | 4.0 | . | . | . | . | . | .
CCOC(=O)N1CCN(C(=O)CSc2nnc(Cn3c(=O)sc4ccccc43)n2C)CC1 | -2.0 | 0.6 | -1.3 | 2.8 | -1.1 | . | . | . | . | . | .
C/C=C/C(=O)N1CCc2cc(S(=O)(=O)N(C)Cc3ccco3)ccc21 | -1.4 | -1.4 | 1.1 | . | 1.8 | . | . | . | . | . | .
Cc1ccc(Cc2c(-c3cccc(Br)c3)nc3ccc(Cl)cn23)cc1 | 0.0 | 1.5 | 1.8 | . | 7.3 | . | . | . | . | . | .
O=C(Nc1ccc(F)cc1)/C(Cl)=C/c1ccccc1 | 2.2* | 4.6* | 5.4 | 9.9* | 24.6* | 13.2* | 10.0* | . | . | 20.0* | 1.0
O=C1C(=Cc2ccccc2Cl)CCc2ccccc21 | 0.5 | 6.5* | 10.0* | . | 22.9* | 6.7* | 2.7 | 1.8 | 5.9* | 15.7* | 1.0
